Data reported in ChEMBL document CHEMBL4513216, “Probing the Open Global Health Chemical Diversity Library for Multistage-Active Starting Points for Next-Generation Antimalarials” (ACS Infect Dis, 2020).
The whole screen tested about 68,000 compounds, of which about 2,700 (4%) showed an effect of 50% or more. The sample as a whole holds a higher share of strong results than the screen did.

Tested on: Plasmodium berghei
Test: Screen against P. berghei liver stage (PbLuc), transformed with Luciferase, at 2uM
Assay type: functional, HepG2
Settings: tested at 2 uM

Compound | INHIBITION
CCN(C(=O)Nc1cccnc1OC)C1CC1 | -14.3%
CCCN1C[C@H](NC(=O)c2cccs2)[C@@H](c2ccc(OC)cc2)C1 | 53.65%
O=C1CN(C(=O)C2CCCCC2)CC(O)CN1Cc1ccc(Cl)cc1 (centres undefined) | 43.15%
CCCN(CC(=O)OC)C(=O)c1sc(C)nc1C | -1.29%
CCOc1ccc(NC(=O)N2CCOC(C(N)=O)C2)cc1C (centres undefined) | 6.22%
O=C(c1cccc(F)c1)N1CCC2(CC1)CC(N1CCOCC1)C2 | -21.77%
c1ccn(Cc2nnc3n2CCCN(c2cnccn2)C3)c1 | -11.68%
CN1CCOC(CNC(=O)COc2ccc(F)cc2F)C1 (centres undefined) | -7.88%
O=c1ccc(-n2ccnc2)nn1CCNS(=O)(=O)c1ccc(Cl)s1 | -54.51%
Cn1cccc1C(=O)N1CCC2(CC1)CC(N1CCOCC1)C2 | 35.89%
O=C(NCCNc1ncccn1)NCc1cccc(OC(F)F)c1 | -35.22%
CCCn1ncc(C(=O)NC(C)c2c(C)nn(CC)c2C)c1C (centres undefined) | -21.14%
COCc1cn(CC2CCN(Cc3nc(C)c[nH]3)CC2)nn1 | -37.15%
Cn1cnc(S(=O)(=O)NCC2(O)CCc3ccccc32)c1 (centres undefined) | 30.34%
Cc1cncc(C(=O)N2C[C@@H](C(=O)O)[C@H](C(C)C)C2)c1 | 44.23%
CCOC(=O)C1CCN(C(=O)Cn2ccc3cc(Br)ccc32)CC1 | 21.14%
CN(CCc1ccccn1)C(=O)c1cnn(-c2ccccc2F)c1N | 4%
Cc1ccc2c(n1)N(CCN(C)C)CCN(C(=O)c1cccs1)C2 | -29.61%
Cc1cc(NCCCNS(C)(=O)=O)nc2ccccc12 | 20.88%
O=C(CN1CC(c2nc(C3CC3)no2)C1)N1CCOCC1 | 56.9%
Cc1nc(CO[C@H]2CN(C(=O)c3cccn3C)[C@@H]3COC[C@H]23)cs1 | 36.75%
Cc1ccc(CN2CCCn3nnc(COCCN(C)C)c3C2)s1 | 23.14%

Compound | INHIBITION
COc1ccc(OC)c(C2CCN(C(=O)C3CCC(O)CC3)C2)c1 (centres undefined) | 55.36%
Cc1cc(CN2CCC3(CC2)CC(C(=O)O)N(C(=O)C2CC2)C3)oc1C (centres undefined) | 9.11%
Nc1nc(O)cc(N2CCC(c3cc(Cc4ccccc4)n[nH]3)CC2)n1 | 5.41%
COCC(=O)N1CCCCC1c1nccc(C)n1 (centres undefined) | 18.22%
Cc1cnn(CC2CCCN2C(=O)c2sccc2C#N)c1 (centres undefined) | 16.25%
Cn1cc(Cl)c(C(=O)N2CCCN(C3Cc4ccccc4C3)CC2)n1 | -18.65%
Cc1cccc(N2CCCC3(C2)CN(S(C)(=O)=O)CCO3)c1 (centres undefined) | -51.66%
OCCOCCNCC1(c2ccc(F)cc2)CCOC1 (centres undefined) | -18.52%
CCN(CC)C(=O)N1CCN(Cc2cnc(C)nc2)[C@H]2CS(=O)(=O)C[C@H]21 | 29.51%
O=C1CN(C(=O)CNC(CC(F)(F)F)c2ccc(F)cc2)CCN1 (centres undefined) | 7.05%
Cc1cnn(CCNCc2nc(-c3ccccn3)no2)c1 | 13.36%
CC(C)CN1CCN(S(=O)(=O)c2cn(C)cn2)[C@H]2CS(=O)(=O)C[C@H]21 | 15.74%
CCc1n[nH]c(C(=O)NCCn2nccc2C)c1C | 20.71%
CCc1cnc(CN(C(C)=O)C2CCN(CCN3CCCCC3)C2)o1 (centres undefined) | 56.02%
CN(C)Cc1cnc2n1CCN(C(=O)NCc1ccccc1)CC2 | 53.44%
CN(Cc1ccco1)[C@@H]1CN(Cc2ccc(F)cc2)[C@@H]2CCCO[C@H]12 | -12.36%
CCn1ncc(CN2CCCC(n3c(=O)oc4ccccc43)C2)c1C (centres undefined) | -3.96%
COc1cccc(CN(Cc2ccco2)Cc2[nH]cnc2C)c1 | 28.07%
COc1cc(N2CC[C@@H](O)[C@@H]2Cc2ccccc2)ncn1 | -30.57%
COC(=O)NCC1CCC2(CCNCC2)O1 (centres undefined) | 61.7%
Cc1cccc(C2(CNC(=O)CCNS(C)(=O)=O)CCCC2)c1 | 3.9%
CSC(C)C(=O)NS(=O)(=O)c1ccc(F)c(C(F)(F)F)c1 (centres undefined) | 51.48%

Compound | INHIBITION
Cn1cc(CCNC(=O)NC2CCS(=O)(=O)C2)cn1 (centres undefined) | 0.3%
Oc1cccc(CN2CCN(C3CCc4ccccc4C3)CC2)c1 (centres undefined) | -5.87%
Cc1cc(N2CCCC2c2nc(C)cc(CCC(=O)O)n2)ncn1 (centres undefined) | 27.81%
COc1ccc(C(=O)C2CCCN(Cc3cccc(F)c3)C2)c(OC)c1 (centres undefined) | -14.94%
CCn1nc(C)c(CN(CCOC)C(=O)c2cnc(C)nc2O)c1C | 48.68%
CCc1ccc(OCCn2cccn2)cc1 | -3.72%
Cc1ncsc1C(=O)NC1CCN(c2ncccc2C#N)CC1 | -4.58%
CN1CCOC(CNCc2csc(C3CCCC3)n2)C1 (centres undefined) | 60.71%
CN(C)C(CNC(=O)NCc1cc[nH]n1)c1ccco1 (centres undefined) | 53.61%
CC(C)c1nc(CSc2nnc(C3CC3)n2CC(N)=O)no1 | 53.55%
O=C(NCC1CCOC1)N1CCN(Cc2ccc3c(c2)CCO3)CC1 (centres undefined) | 10.62%
CN(C)S(=O)(=O)N1CCC2(CCCN(Cc3ccc(F)cc3)C2=O)C1 (centres undefined) | -37.84%
O=C(Nc1cc(-c2ccccc2)on1)N1CC[C@H](O)C1 | -9.71%
N#CCCN(CCC#N)C(=O)c1ccc(OCC2CC2)cc1 | 5.98%
CC(C)CC(O)C1CCN(C(=O)c2ccc(C(C)C)[nH]c2=O)CC1 (centres undefined) | -25.72%
O=C(Cc1ccc2c(c1)OCC2)Nc1nc[nH]n1 | 8.14%
Cc1cnc(NC(=O)c2ccc(C3CCCN3CC(C)C)s2)s1 (centres undefined) | 24.36%
COC(=O)CNC(=O)c1c(-n2cnnn2)sc2c1CCCC2 | 17.26%
CCc1nnc(C2Cc3ccccc3CN2Cc2cc(C)no2)o1 (centres undefined) | 56.89%
COc1cccc2c1OCC(C(=O)N(Cc1ccncc1)CC(C)C)C2 (centres undefined) | 17.2%
